# High-throughput results from PubChem.
# Compounds with a hit are over-represented: about 3.1% of the library has one in this group of screens.
# Rin1-Abl PPI inh = inhibitors of human Rin1-Abl protein interaction. inhibition, % at 7.35 µM. 360,000 compounds, 0.4% hits. TR-FRET Rin1/Abl binding, biochemical; in the data active means inhibition above about 5%, passing the limit was not always enough
# LEDGF integ inh = blocks HIV-1 LEDGF/p75-dependent DNA integration; inhibition, % at 3.7 µM; TR-FRET IN-LEDGF/p75 DNA integration, Eu/Cy5; AID 743269; 370,000 compounds, 0.64% hits;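 active means inhibition above the screen-wide mean plus 3 SD, cut at about 13% in these data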;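 further: signal is the Cy5 over europium emission ratio at 671 and 618 nm; 0% = plate median of compound wells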
# Neddylation inh = inhibitors of human cullin neddylation; calls only at 25 µM; P61081+Q13564; 360,000 compounds, 0.58% hits; TR-FRET cullin neddylation, biochemical; in the data active means inhibition above about 36%
# proKLK7 act = proKLK7 (human) activation, primary screen; purified proKLK7, EDANS-DABCYL substrate fluorescence; 100% is mature enzyme control, 0% vehicle; activation, % at 7 µM; 370,000 compounds, 0.9% hits;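 active means activation above the mean of all tested compounds plus 3 SD, computed per campaign excluding outliers beyond control limits, cut at about 13% in these data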
# UHRF1 MBD2 ctr = human UHRF1 methylated DNA binding inhibitors; Q96T88; 370,000 compounds, 0.75% hits; UHRF1 binding to methylated oligo, TR-FRET; inhibition, % at 4.4 µM; AID 687016; in the data active means inhibition above about 21%;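 further: UHRF1 SRA domain binding a hemimethylated CpG hairpin DNA probe; 0% = median of test compound wells and 100% = reference inhibitor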
# Target sequence (Q96T88 whole entry, looked up, the tested form may be a part): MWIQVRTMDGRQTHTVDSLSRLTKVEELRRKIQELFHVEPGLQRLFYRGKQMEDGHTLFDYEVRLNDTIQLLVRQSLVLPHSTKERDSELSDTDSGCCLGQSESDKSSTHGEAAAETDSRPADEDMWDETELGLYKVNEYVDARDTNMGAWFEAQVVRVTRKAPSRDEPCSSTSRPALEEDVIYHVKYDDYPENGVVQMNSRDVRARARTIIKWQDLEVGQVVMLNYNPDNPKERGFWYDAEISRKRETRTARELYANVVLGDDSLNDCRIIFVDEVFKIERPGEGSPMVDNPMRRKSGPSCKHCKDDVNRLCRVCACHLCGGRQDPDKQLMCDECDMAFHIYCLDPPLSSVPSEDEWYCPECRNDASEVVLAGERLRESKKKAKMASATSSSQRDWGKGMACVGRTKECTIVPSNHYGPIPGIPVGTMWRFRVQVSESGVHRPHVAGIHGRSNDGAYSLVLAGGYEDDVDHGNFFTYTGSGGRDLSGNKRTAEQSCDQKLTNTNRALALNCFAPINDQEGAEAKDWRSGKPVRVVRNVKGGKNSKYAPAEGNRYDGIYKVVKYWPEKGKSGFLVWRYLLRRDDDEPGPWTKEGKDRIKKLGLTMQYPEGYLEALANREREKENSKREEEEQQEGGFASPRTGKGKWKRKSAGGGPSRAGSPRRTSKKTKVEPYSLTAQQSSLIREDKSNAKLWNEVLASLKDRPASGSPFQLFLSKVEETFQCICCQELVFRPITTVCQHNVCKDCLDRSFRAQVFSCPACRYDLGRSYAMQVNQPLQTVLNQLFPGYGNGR
# MBD2 DNA inh = blocks human MBD2 binding to methylated DNA; TR-FRET, MBD2 binding to methylated oligonucleotide; inhibition, % at 4.4 µM; 370,000 compounds, 0.31% hits; in the data active means inhibition above about 13%
# Rin1 Abl conf = confirmation of inhibitors of human Rin1-Abl interaction; TR-FRET Rin1-Abl binding, purified proteins; shares compounds with Rin1-Abl PPI inh; inhibition, % at 7.35 µM; 1,300 compounds, 49% hits
# GFP quencher = counter-screen for Rin1-Abl inhibitors: GFP fluorescence quenchers; shares compounds with Rin1-Abl PPI inh; inhibition, % at 6.75 µM; inhibitors/quenchers counterscreen; 1,300 compounds, 8.5% hits;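 further: ABL1-eGFP fusion protein alone without its partner RIN1-SBP; 0% = protein with vehicle and 100% = wells lacking protein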
# GFP quench DR = quenches GFP in dose response, Rin1-Abl counter-screen; shares compounds with Rin1-Abl PPI inh; GFP fluorescence interference/quenching counterscreen; IC50, µM; 230 tested, under 10 active; AID 602182; call rule not given here;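 further: ABL1-eGFP fusion protein alone without its RIN1 binding partner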
# An asterisk follows results filed as active; i = inactive; nt = no result given; + = active, no number. Unless noted, no stated cut-off is given here; in the data, active means inhibition above about 6.5%; inactive means the rest.
SMILES,Rin1-Abl PPI inh,LEDGF integ inh,Neddylation inh,proKLK7 act,UHRF1 MBD2 ctr,MBD2 DNA inh,Rin1 Abl conf,GFP quencher,others
CCCS(=O)(=O)N1CCN(Cc2ccccc2[N+](=O)[O-])CC1,9.5*,3,i,0,3,5,0,0,
O=c1[nH]cc(N=Cc2cc(Cl)cc(Cl)c2O)c(=O)[nH]1,4,-1,+,0,-6,0,nt,nt,
Cc1ccc(NC(=O)CC2(CC(=O)O)CCCC2)cc1,-2,1,i,0,-1,4,nt,nt,
Cc1ccc(C(C(=O)NCc2ccc(F)cc2)N(CCCO)C(=O)C2COc3ccccc3O2)o1 (stereo not drawn),-4,1,i,1,23*,5,nt,nt,
c1ccc(-c2c[nH]c3ccc(OCc4ccc5ccccc5n4)c(-c4ccccc4)c23)cc1,nt,6,nt,1,0,-2,nt,nt,
COc1ccc(C)cc1N=Nc1ccc(O)c2ncccc12,9.0*,-1,i,0,-6,-7,11*,7.0*,
COC(=O)C1=C(C)N(Cc2cccc(C(F)(F)F)c2)C(=NCc2ccc(OC)cc2)NC1c1ccc(Cl)cc1 (stereo not drawn),nt,5,nt,0,4,-2,nt,nt,
CC1CCCCN1Cc1c(O)ccc2c(=O)c(-c3ccc(Cl)cc3Cl)coc12 (stereo not drawn),0,0,nt,4,2,4,nt,nt,
COc1cccc(N2CC(C(=O)Nc3ccc(C(=O)OC(C)C)cc3)CC2=O)c1 (stereo not drawn),17*,3,i,0,0,-5,14*,-1,
COc1cccc(CN2CCN(C(=O)[C@H]3O[C@@H](n4cnc5c(N)ncnc54)[C@H](O)[C@@H]3O)CC2=O)c1,4,1,i,-1,1,-3,nt,nt,
CC(Oc1ccc(Cl)cc1Cl)C(=O)NNC(=O)c1cccnc1 (stereo not drawn),8.9*,4,i,1,0,-4,-2,-1,
NS(=O)(=O)c1ccc(NC(=O)COc2ncnc3c2cnn3-c2ccccc2)cc1,5.5*,-4,i,0,1,0,6,0,
O=c1[nH]n(CC2COC3(CCCCC3)O2)c(=O)c2ccccc12 (stereo not drawn),34*,-3,i,0,4,4,27*,0,GFP quench DR=>68
COCCn1c(C)cc(C(=O)CSc2nnc(-c3cccnc3)n2-c2ccccc2F)c1C,10*,0,i,0,3,7,1,-1,
Cc1ccc(-c2nnc(SCC(=O)Nc3nccs3)n2N)cc1,8.0*,2,i,0,0,5,9.9*,0,
Cc1ccc2[nH]c(=O)c(C3C(C#N)=C(N)Oc4c3ccc3cccnc43)cc2c1 (stereo not drawn),9.8*,-2,i,0,-9,-5,2,6,
O=C(Cn1ccc(NC(=O)OCc2ccccc2)nc1=O)NCCCN1CCCC1=O,12*,-1,i,0,1,3,6.6*,0,
C=CCOC(=O)C1=C[C@H](c2csc3ccccc23)C[C@H](OCCCCO)O1,-1,2,i,1,1,-1,nt,nt,
O=Cc1coc([B-](F)(F)F)c1,nt,1,nt,0,3,-4,nt,nt,
O=[N+]([O-])c1ccc(N/N=C/c2cccc(O)c2O)c(S(=O)(=O)N2CCOCC2)c1,1,9,i,-3,-1,-8,nt,nt,
COc1ccc(S(=O)(=O)N(C)C[C@H]2Oc3ccc(NC(=O)CCC(F)(F)F)cc3C(=O)N([C@H](C)CO)C[C@@H]2C)cc1,16*,-1,i,0,-1,6,15*,-1,
CCC(=O)NC(c1ccc(C)cc1)c1ccc2cccnc2c1O (stereo not drawn),11*,-1,i,1,-5,4,6.8*,2,
COc1cc(/C=C2\C(=O)N(c3ccc(S(N)(=O)=O)cc3)N=C2C)ccc1OC(=O)c1ccco1,10*,0,i,1,5,5,-1,0,
Cc1ccc(C)c(NNC(N)=S)c1,-2,-2,i,0,0,-2,nt,nt,
COC(=O)Cc1nnn2c1[C@H](C)[C@H](c1ccccc1Br)OC[C@@H]2c1ccccc1,nt,-1,nt,0,4,-2,nt,nt,
SMILES,Rin1-Abl PPI inh,LEDGF integ inh,Neddylation inh,proKLK7 act,UHRF1 MBD2 ctr,MBD2 DNA inh,Rin1 Abl conf,GFP quencher,others
CCOC(=O)[C@]12CCCC=C1N(Cc1ccco1)C(=O)[C@H](CC(=O)NCC1CCCCC1)C2,nt,-5,i,0,1,1,nt,nt,
COc1ccc(-c2nnc(SCC(=O)Nc3ccc(S(=O)(=O)Nc4nccs4)cc3)n2-c2ccc(OC)cc2)cc1,nt,4,nt,0,0,-2,nt,nt,
CCN(C(=O)COC(=O)c1ccc(O)cc1O)c1c(N)n(Cc2ccccc2)c(=O)[nH]c1=O,-6,7,i,0,0,-1,nt,nt,
CCCCNC(=O)N1CCOCCOCCN(C(=O)NCCCC)CCOCCOCC1,1,1,i,0,-2,6,nt,nt,
Nc1cccc(Nc2ccccc2)c1,4,5,i,0,-3,-4,nt,nt,
O=C1[C@@H](Oc2ccccc2)[C@@H](c2ccccc2)N1c1cccnc1,13*,-1,i,-1,-2,4,10*,-1,
Cc1cc(Nc2ccc(Cl)cc2)nc(-c2ccccc2O)n1,0,-4,i,0,2,1,nt,nt,
Cc1ccc(S(=O)(=O)c2cc(Nc3ccccc3)ccc2O)cc1,3,-3,i,0,-3,-1,nt,nt,
COC(=O)C=CC(=NNc1ccccc1)c1ccccc1,9.1*,-6,i,1,1,-2,-2,-1,
N=C1C(c2ccccc2)=C(O)CN1c1ccc2c(c1)OCO2,1,0,i,-1,1,-1,nt,nt,
C[C@H](CO)N1C[C@H](C)[C@@H](CN(C)Cc2ccc(-c3ccccc3)cc2)Oc2c(NS(=O)(=O)c3cccs3)cccc2C1=O,16*,-1,i,0,-1,0,16*,0,
